Measured values: PubChem BioAssay AID1578 (Sanford-Burnham Center for Chemical Genomics, 2009)
Among all 290,000 compounds or so, about 3,000 (1%) were called active. The entries come from a sample that favours actives as a whole. Values without a mark were called inactive. Cut-off read from the data, not from the text of the source: active = inhibition mostly above about 36% (no sharp cut-off); inactive = mostly below about 34%.

Experiment: inhibition of NOD1-driven NF-kB reporter – cell-based, luminescence, uHTS, primary screen (AID 1578);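 note: HEK-293T reporter cells stimulated with the NOD1 agonist gamma-tri-DAP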
Settings: NOD1-driven NF-kB luciferase reporter cells, at 4 µM, active compounds read high

SMILES	inhibition
Clc1ccc(-c2nnc(C3CCCCC3)o2)cc1	70.8% (active)
CS(=O)(=O)N(CC(=O)Nc1cccnc1)c1ccc2c(c1)OCCO2	-12.2%
COCCCN=C1NN=C(c2cc(C)n(-c3ccccc3F)c2C)CS1	10.1%
O=C(NNC1=NCCC1)c1ccc(Br)cc1	6.7%
Cc1ccc(NC2=Nc3ccccc3N3C2=Nc2c(c(C)nn2-c2ccccc2)C3c2ccc(O)c(O)c2)cc1 (stereo unspecified)	2.5%
CCCNCc1cc(OC)c(OCC(=O)Nc2ccccc2)cc1Br	-23.4%
CC(C)(C)NC(=O)CN(Cc1ccc2c(c1)OCO2)C(=O)CNC(=O)c1cccs1	-12.6%
N#Cc1c(Cl)nc(SCc2ccccc2)nc1-c1ccccc1	32.4%
Cc1cc(-n2cnc(-c3cn[nH]c3C)n2)no1	-8.9%
Cc1ccc2c3c(cccc13)-c1ccccc1C2=O	-32.2%
CCOC(=O)c1c(CN2CCN(C)CC2)n(-c2ccccc2)c2cc(Br)c(O)cc12	-4%
O=C1CSC(c2ccccc2F)N1CCN1CCCCC1 (stereo unspecified)	-19%
Cc1cc(C)nc(-n2nc(C)c(Br)c2Nc2ccc(Br)cc2)n1	-10.9%
O=C(Nc1ccc(Cl)cc1)N(Cc1nc2ccccc2c(=O)[nH]1)Cc1cccs1	99.1% (active)
COC(=O)c1sc(=S)n(Cc2ccccc2)c1C	5%
Cc1noc(C)c1C(=O)N1CCCC(N2CCN(c3cccc(C(F)(F)F)c3)CC2)C1 (stereo unspecified)	-31.8%
N#Cc1sc(NCc2ccccc2)nc1Cl	-19.1%
COc1ccc(/C=C/C(=O)c2ccc(NC3=NCCCS3)cc2)cc1OC	44.3% (active)
O=C(CSCc1ccc(Cl)cc1)Nc1ccc(O)cc1C(=O)O	-25.7%
CCCCCN1C2=NCCN2c2ccccc21	-41.3%
CCN1C(=O)N(CC)C2C1N(C(C)=O)C(=O)N2C(C)=O (stereo unspecified)	-26.2%
C=C(C(=O)c1ccccc1)C(C)C(=C)C(=O)c1ccccc1	99% (active)
Cc1ccc(C(C#N)c2ccc3c(C(F)(F)F)cc(C(F)(F)F)nc3n2)cc1 (stereo unspecified)	30%
Cc1ccc(SCC(=O)NCCN2C(=O)CSC2=O)c(C)c1	-23.2%

SMILES	inhibition
CCc1nc2sc3c(c2c(=O)n1CCO)CCC3	-18.6%
O=C(O)c1ccc(Sc2nnnn2-c2ccccc2)c([N+](=O)[O-])c1	-15.3%
Cc1cc(C(=O)CN2C(=O)c3ccccc3S2(=O)=O)c(C)n1-c1ccccc1	94.4% (active)
N#C/C(=C(/O)COC(=O)c1ccccc1O)c1nc2ccccc2s1	16.3%
O=C(Nc1cccc(S(=O)(=O)NC2=NCCC2)c1)C1CCC1	-32.4%
COc1ccc(O)c(-c2[nH]ncc2C(=O)c2ccccc2C)c1	26.5%
N#Cc1ccccc1NC(=O)c1ccc2c(Cl)c3c(nc2c1)CCCC3	66.5% (active)
CCOC(=O)C1=C(Cc2ccc(OC)cc2)C(=O)c2ccccc2C1=O	3.6%
O=C(CSc1ncccc1C(=O)O)NC12CC3CC(CC(C3)C1)C2	-37.8%
COc1ccc(Oc2ccc(N/C=C3\CCCC3=O)cc2)cc1	-29.4%
CCOc1ccc(CC(=O)NNC(=S)Nc2ccc(OC)c(OC)c2)cc1	-36.4%
COc1cccc(CNC(=O)C(C)n2nc(C)n3c(cc4occc43)c2=O)c1 (stereo unspecified)	-11.7%
C=C1C(=O)O[C@@H]2[C@H]1[C@@H](OC(=O)/C(C)=C/C)C/C(C)=C\C(=O)/C=C(\C)[C@@H]2O	54.7% (active)
CC1CCc2nc(NC(=O)C3CC3)sc2C1 (stereo unspecified)	-43.5%
c1ccc(CN=C2NN=C(c3cc4ccccc4o3)CS2)cc1	-43%
CCCO/N=C1/C(=O)N(c2ccccc2)c2ccccc21	6.1%
CCOc1ccc(CN(C)c2nc(-c3cccnc3)nc3ccccc23)cc1OC	55.2% (active)
Cc1ccc(NC(=O)c2ccc(Nc3c([N+](=O)[O-])cc([N+](=O)[O-])cc3[N+](=O)[O-])cc2)cc1	4.8%
CCOC(=O)C1=C(C)NC(=O)NC1c1ccc2c(c1)OCO2 (stereo unspecified)	18%
CN1C(=O)/C(=C/c2cccc(Cl)c2)Sc2ccc(C(=O)NCc3cccnc3)cc21	4.4%
Cc1nsc(Nc2ccc([N+](=O)[O-])cc2)c1C#N	60.4% (active)
CN(C)c1ccc(/C=N/Nc2cccc(C(=O)O)c2)cc1	72.1% (active)
Cc1ccc(OCC(O)CNC2CCCC2)c(C)c1 (stereo unspecified)	0%
COc1ccc(OC)c(NC(=O)c2cc(-c3cc(Cl)ccc3O)n[nH]2)c1	61.4% (active)

SMILES	inhibition
O=C(/C=C/c1ccc(OC(F)F)cc1)Nc1cccc(S(=O)(=O)N2CCOCC2)c1	-23.1%
CCO[C@@H]1OC(C(=O)N2CCN(C)CC2)=C[C@H](c2csc3ccccc23)[C@H]1CCCO	-18%
COCc1cc(NCc2ccc(Cl)cc2)nc(C)n1	21%
O=C(O)CCCn1cc(NC(=O)c2c(F)cccc2F)cn1	-50.2%
CCOC(=O)C1CCCN(C(=O)CCNS(=O)(=O)c2cc(Br)cnc2N)C1 (stereo unspecified)	-11.8%
Cc1c(C(=O)N2CCCC2)sc(NC(=O)c2ccco2)c1C#N	48.7% (active)
Cc1ccc[n+](CC(=O)/C=C2\N(C)c3ccccc3C2(C)C)c1	27.4%
CCOc1ccc(NC(=O)CCNC(=O)Cn2ccc3ccccc3c2=O)cc1	-20.7%
CN(C)S(=O)(=O)N1CCC(Oc2ccc(C(=O)NC3CCCCC3)cc2)CC1	-24.9%
COc1ccc(CCNC(=O)c2ccc(-c3ccc([N+](=O)[O-])cc3Cl)o2)cc1OC	95.8% (active)
COc1ccc(-c2csc3ncnc(N4CCN(c5ccccc5Cl)CC4)c23)cc1	-4.5%
Cc1ccccc1C1c2[nH]c3ccccc3c2CCN1CCCn1cccn1 (stereo unspecified)	53.6% (active)
CCn1c(C)nc2cc(C(=O)n3cc(C(=O)c4cc(F)ccc4O)cn3)ccc21	23.8%
CCCCN(Cc1ccccc1)S(=O)(=O)c1c(N)n(C)c(=O)n(C)c1=O	-10.5%
CC1CC(C)CN(S(=O)(=O)N2CCCC(C(=O)NCCCN3CCOCC3)C2)C1 (stereo unspecified)	16.8%
Cc1ccc(C)c(OCC(O)CNC2CCCC2)c1 (stereo unspecified)	-40.4%
CCOC(=O)C1=C(CC)Nc2ccccc2N=C1NC(=O)CCN1C(=O)C2CCCCC2C1=O (stereo unspecified)	-14.8%
Cc1ccc(/C=C2\SC(=S)N(CCC(=O)NNC(=O)c3ccccc3O)C2=O)cc1	-24.7%
COC(=O)c1ccc(C23CC4(C2)[C@H](CN(Cc2ccc(-c5ccccc5)cc2)[C@@H]4c2ccccc2)C3c2ccc(Cl)nc2)cc1 (stereo partly specified)	-11.8%
Cc1ccc(-c2cc(NC(=O)CCl)n(-c3ccccc3)n2)cc1	16%
CCc1ccc(C2c3[nH]c4ccccc4c3CCN2C(=O)c2cc(C)nn2C)cc1 (stereo unspecified)	-25.9%
Cc1ccc2cccc(OCc3ccccc3)c2n1	-0.7%
O=C(Nc1ccc(N2CCOCC2)cc1)c1cnccn1	52.9% (active)
c1ccc(-c2ccc(-c3nc(-c4ccccn4)no3)cc2)cc1	99.9% (active)

SMILES	inhibition
CCOc1ccc(NS(=O)(=O)c2ccc(NS(=O)(=O)c3cccs3)cc2)cc1	-17.3%
FC(F)(F)c1cnc(Sc2nnc(-c3cccs3)n2CC2CCCO2)c(Cl)c1 (stereo unspecified)	-14.9%
CCCNC(=S)N1CCC(C(=O)c2ccc(F)cc2)CC1	-20.1%
CC(=O)Nc1ccc(NC(=O)CSc2nc(N)c(NC(=O)c3ccco3)c(=O)[nH]2)cc1	-35.9%
CCOC(=O)c1cnc2ccc(OCC)cc2c1NCc1ccccc1OC	72.7% (active)
CCN(CC)c1ccc(C(=O)NC(=S)N2CCN(Cc3ccc4c(c3)OCO4)CC2)cc1	-0.4%
Cc1[nH]c2ccccc2c1C(=O)C(=O)N(C)C1CCCCC1	-23.5%
COc1ccc(CCNC(=O)c2nnn(CC(=O)Nc3ccc(C)cc3C)c2N)cc1OC	-14.4%
COC(=O)C1(C)NC(c2ccccc2C)C2C(=O)N(c3ccc(F)cc3)C(=O)C21 (stereo unspecified)	-24.2%
C=CCNc1nc(C(=O)OCC(=O)c2ccc(C)c([N+](=O)[O-])c2)cs1	-31.1%
CNS(=O)(=O)c1cc(N(C)S(=O)(=O)c2ccc(C)cc2)c(C)cc1C	-1.6%
Cc1cc(NS(=O)(=O)c2ccc(NC(=S)NC(=O)c3ccncc3)cc2)no1	-4.1%
C(=C\c1ccc2ccccc2n1)/c1ccccc1	0%
COc1ccc(S(=O)(=O)Cc2ccc(C(=O)NCc3ccc(C)cc3)o2)cc1	-23.8%
N#CC1(c2ccccc2)CCCN1C(=O)c1ccco1 (stereo unspecified)	7.3%
CC(c1ccccc1)c1nnc(NC(=O)c2ccc3c(c2)OCO3)s1 (stereo unspecified)	5.6%
O=C1CCC(C(=O)Nc2cccc3ccccc23)N1 (stereo unspecified)	8.1%
Cc1ccc2nc(Cl)c3nnnn3c2c1	83.8% (active)
Oc1ccc(Nc2ncnc3scc(-c4ccccc4)c23)cc1	83.6% (active)
CCCN(CC(=O)Nc1ccc(C(C)=O)cc1)CC(=O)Nc1ccccc1C	-32.2%
Cc1ccccc1Cn1nc(C)c(NC(=O)/C=C/c2cnn(C)c2C)c1C	-19.1%
Cc1ccc(-c2cn3cc(C)ccc3n2)cc1	92.4% (active)
COc1ccc(-c2cc(=O)oc3cc(OCC(C)=O)ccc23)cc1	-12.9%
CC(C)(C)C(=O)COC(=O)c1cc2ccccc2cc1O	-26.6%
